According to PubChem BioAssay:
Where “and” joins values, the source holds several entries; their conditions need not be identical. Equal values may be shown once. Records with an inconclusive call do not appear. Calls of active or inactive are those of the source.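 Rule for the calls, unless noted: active = superoxide response below 65% of plate, a cut near 3 SD across the whole screen; inactive = the rest.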

Tests used:
[1] = yeast TOR pathway RPL19A-GFP modulators, primary screen, cell-based, S. cerevisiae, multiplex flow cytometry (AID 1862; in the data active = percent of DMSO control GFP below about 86%;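 note: lower values mimic rapamycin by blocking the RPL19A rise seen in DMSO cells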); conditions: S. cerevisiae RPL19A-GFP strain, flow cytometry fluorescence, 3 h; at 10 µM; stronger effect = lower value
[2] = modulators of MEP2-GFP levels in yeast, primary screen, S. cerevisiae, multiplex flow cytometry (AID 1867;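 active = GFP response, as percent of the DMSO control, above the screen-wide mean plus 3 SD, about 139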;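 note: median GFP channel fluorescence of barcode-gated MEP2-GFP cells measured by flow cytometry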); conditions: S. cerevisiae MEP2-GFP strain, 3 h, at 10 µM, stronger effect = higher value, 100% means same as DMSO wells
[3] = modulators of CIT2-GFP expression in yeast, primary screen, S. cerevisiae, GFP fusion, multiplex flow cytometry (AID 1870;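 active = percent response above a set limit, the screen-wide mean plus 3 SD, cut at about 130% in these data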;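 note: barcoded CIT2-GFP strain pooled with four other GFP strains with rapamycin as positive control; median GFP fluorescence per well over plate mean of DMSO wells so 100% = DMSO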); conditions: 3 h, at 10 µM, stronger effect = higher value
[4] = modulators of LAP4-GFP expression in yeast, primary screen, S. cerevisiae, multiplex flow cytometry (AID 1873;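 active = GFP signal, as percent of the solvent control, above the screen mean plus 3 SD, about 149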); conditions: 3 h, at 10 µM, stronger effect = higher value
[5] = modulators of AGP1-GFP expression in yeast TOR pathway, primary screen, cell-based, multiplex flow cytometry, S. cerevisiae (AID 1887;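 active = GFP signal above the screen-wide mean plus 3 SD, that is over about 124.5% of the solvent control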;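 note: AGP1-GFP fusion strain of S. cerevisiae within a five-strain barcoded multiplex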); conditions: 3 h, at 10 µM, stronger effect = higher value
[6] = inhibitors of CD8+ T cell-vesicle binding, pilot screen, LFA-1/ICAM-1 modulator project, MLPCN validation set, flow cytometry (AID 2523;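 active = response below a set limit, under 55% cells CD8-positive and vesicle-bound, and CD8 cells' 90th-percentile brightness under 279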;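 for vesicle binding response: mean PE anti-B7-1 fluorescence of CD8+ cells relative to row control; 100% = QL9-loaded vesicles with DMSO vehicle in the same plate row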); conditions: 2C mouse CD8+ T cells, at 7 µM, stronger effect = lower value; double positive events: measured here: CD8+/vesicle+ event percentage
[7] = molecular target: Integrin beta-1 (Homo sapiens) + Integrin alpha-4 (Homo sapiens) (UniProt P13612+P05556); test: inhibition of HUTS-21 binding to VLA-4, pilot screen, VLA-4 allosteric modulator project, U937 cells, HUTS-21 mAb, flow cytometry, validation set (AID 2674;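 active = inhibition above 50%, about 3 SD of the validation set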;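 note: antibody binding induced by the VLA-4 ligand LDV present at three times its Kd; 0% = LDV ligand with antibody and no compound and 100% = antibody without LDV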); conditions: HUTS-21 LIBS mAb binding, at 6.7 µM, stronger effect = higher value, binding induced by LDV ligand
Chain of Integrin beta-1 (Homo sapiens) + Integrin alpha-4 (Homo sapiens) (P05556 whole entry, looked up): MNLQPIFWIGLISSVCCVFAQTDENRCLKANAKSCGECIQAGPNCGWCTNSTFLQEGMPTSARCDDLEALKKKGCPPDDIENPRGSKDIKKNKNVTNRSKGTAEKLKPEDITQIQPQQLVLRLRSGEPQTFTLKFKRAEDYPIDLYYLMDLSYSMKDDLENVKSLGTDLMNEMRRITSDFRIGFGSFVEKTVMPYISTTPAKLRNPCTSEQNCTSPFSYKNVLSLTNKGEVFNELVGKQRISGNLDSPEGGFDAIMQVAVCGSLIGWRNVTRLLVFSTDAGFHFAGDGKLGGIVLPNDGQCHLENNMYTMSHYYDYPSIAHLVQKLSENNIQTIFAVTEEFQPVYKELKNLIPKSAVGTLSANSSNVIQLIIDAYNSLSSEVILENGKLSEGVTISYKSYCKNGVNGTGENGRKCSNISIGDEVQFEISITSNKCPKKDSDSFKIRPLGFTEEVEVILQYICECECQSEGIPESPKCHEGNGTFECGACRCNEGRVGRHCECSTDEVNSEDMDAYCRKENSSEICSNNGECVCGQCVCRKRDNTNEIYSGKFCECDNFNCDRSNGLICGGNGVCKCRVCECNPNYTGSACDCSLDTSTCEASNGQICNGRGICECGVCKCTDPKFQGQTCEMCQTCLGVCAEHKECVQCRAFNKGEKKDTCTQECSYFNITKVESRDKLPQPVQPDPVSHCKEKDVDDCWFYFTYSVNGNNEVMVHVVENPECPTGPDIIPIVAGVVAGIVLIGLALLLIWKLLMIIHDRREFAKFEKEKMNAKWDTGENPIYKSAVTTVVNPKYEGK
Chain of Integrin beta-1 (Homo sapiens) + Integrin alpha-4 (Homo sapiens) (P13612 whole entry, looked up): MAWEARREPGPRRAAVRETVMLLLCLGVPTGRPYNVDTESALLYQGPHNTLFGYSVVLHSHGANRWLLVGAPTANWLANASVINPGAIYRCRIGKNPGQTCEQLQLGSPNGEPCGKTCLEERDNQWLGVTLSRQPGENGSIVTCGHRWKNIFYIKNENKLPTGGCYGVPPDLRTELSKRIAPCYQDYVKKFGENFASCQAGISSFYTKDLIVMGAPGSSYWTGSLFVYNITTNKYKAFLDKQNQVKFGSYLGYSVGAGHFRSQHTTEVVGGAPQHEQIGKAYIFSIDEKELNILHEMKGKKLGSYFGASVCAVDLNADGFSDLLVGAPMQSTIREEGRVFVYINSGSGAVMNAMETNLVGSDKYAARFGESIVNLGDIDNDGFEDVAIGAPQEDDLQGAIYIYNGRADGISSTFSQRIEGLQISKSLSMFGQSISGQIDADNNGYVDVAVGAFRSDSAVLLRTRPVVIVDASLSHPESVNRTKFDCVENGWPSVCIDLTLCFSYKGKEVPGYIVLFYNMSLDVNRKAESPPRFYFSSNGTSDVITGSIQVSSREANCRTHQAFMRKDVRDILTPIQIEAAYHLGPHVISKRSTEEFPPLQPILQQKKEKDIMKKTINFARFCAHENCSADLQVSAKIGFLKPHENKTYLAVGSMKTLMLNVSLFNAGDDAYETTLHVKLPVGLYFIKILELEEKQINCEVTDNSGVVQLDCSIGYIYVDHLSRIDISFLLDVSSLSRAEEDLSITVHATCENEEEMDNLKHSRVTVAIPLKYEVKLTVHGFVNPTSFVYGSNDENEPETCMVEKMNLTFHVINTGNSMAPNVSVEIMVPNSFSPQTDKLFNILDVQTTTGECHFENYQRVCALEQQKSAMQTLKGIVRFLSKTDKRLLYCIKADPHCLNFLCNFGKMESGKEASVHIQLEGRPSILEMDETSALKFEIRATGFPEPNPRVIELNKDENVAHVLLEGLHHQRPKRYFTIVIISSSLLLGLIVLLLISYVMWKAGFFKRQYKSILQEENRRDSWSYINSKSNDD

[8] = superoxide lowering in aged yeast cells, pilot screen, validation compound set (AID 2706);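 note: yeast exposed to compound for one week at 30 degrees C before staining; 100% = mean of all compound wells on the same plate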; conditions: S. cerevisiae aging, superoxide DHE fluorescence; at 10 µM; stronger effect = lower value
[9] = molecular target: Beta-adrenergic receptor kinase 1 (Homo sapiens) (UniProt P25098); test: GRK2 binders displacing RNA aptamer, biochemical, validation, human GRK2, bead flow cytometry (AID 488806;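 active = aptamer binding inhibition above 30%, about 3 SD of noise from non-fluorescent compounds; inactive = inhibition at or below 30%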); conditions: bead-bound GRK2, FAM-aptamer displacement, at 10 µM, stronger effect = higher value
Chain of Beta-adrenergic receptor kinase 1 (Homo sapiens) (P25098 whole entry, looked up): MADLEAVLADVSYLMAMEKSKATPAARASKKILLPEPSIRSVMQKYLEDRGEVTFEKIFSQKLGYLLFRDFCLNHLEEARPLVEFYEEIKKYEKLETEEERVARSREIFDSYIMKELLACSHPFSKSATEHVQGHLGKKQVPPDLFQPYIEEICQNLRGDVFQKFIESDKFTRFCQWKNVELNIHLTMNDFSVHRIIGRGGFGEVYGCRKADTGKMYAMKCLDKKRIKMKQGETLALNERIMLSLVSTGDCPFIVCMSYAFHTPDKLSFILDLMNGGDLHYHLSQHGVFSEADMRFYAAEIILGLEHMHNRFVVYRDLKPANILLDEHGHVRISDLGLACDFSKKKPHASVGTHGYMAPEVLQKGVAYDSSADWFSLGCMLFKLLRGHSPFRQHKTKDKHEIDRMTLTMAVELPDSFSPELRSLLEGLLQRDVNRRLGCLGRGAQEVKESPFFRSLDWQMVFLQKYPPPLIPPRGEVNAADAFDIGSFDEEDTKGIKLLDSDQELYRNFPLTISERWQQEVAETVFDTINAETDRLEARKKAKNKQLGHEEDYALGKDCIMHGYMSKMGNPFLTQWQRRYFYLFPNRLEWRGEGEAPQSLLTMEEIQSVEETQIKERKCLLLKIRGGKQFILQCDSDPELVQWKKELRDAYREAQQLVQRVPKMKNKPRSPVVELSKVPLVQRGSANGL

[10] = molecular target: Beta-2 adrenergic receptor (Homo sapiens) (UniProt P07550); test: beta2AR agonists driving receptor internalization, pilot screen, cell-based, FAP fluorogen, flow cytometry, validation set (AID 504459;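 active = percent response above 42, roughly 3 SD of non-fluorescent test compounds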;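 note: agonist-driven loss of surface beta2AR via internalization measured by FAP dye flow cytometry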); conditions: Am2.2-beta2AR cells, FAP surface receptor flow cytometry; at 10 µM; stronger effect = higher value
Chain of Beta-2 adrenergic receptor (Homo sapiens) (P07550 whole entry, looked up): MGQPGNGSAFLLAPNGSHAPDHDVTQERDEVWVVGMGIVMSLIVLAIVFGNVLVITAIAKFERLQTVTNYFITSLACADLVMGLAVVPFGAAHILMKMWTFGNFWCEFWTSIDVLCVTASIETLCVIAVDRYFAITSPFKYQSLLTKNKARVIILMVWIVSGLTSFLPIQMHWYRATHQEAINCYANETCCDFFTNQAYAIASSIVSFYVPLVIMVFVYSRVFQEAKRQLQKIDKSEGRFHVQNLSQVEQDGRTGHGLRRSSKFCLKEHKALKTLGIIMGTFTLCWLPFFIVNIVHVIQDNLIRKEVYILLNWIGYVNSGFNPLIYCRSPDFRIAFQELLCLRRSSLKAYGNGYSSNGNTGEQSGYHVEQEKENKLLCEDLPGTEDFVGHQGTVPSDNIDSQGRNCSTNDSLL

[11] = molecular target: AP-2 complex subunit beta (Homo sapiens) (UniProt P63010); test: inhibitors of arrestin peptide binding to AP2, pilot screen, biochemical, validation set, GST-AP2 beads, flow cytometry (AID 504541;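 active = inhibition above 54%, about 3 SD of non-fluorescent compounds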;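 note: AP2 carries R879A mutation and is captured from E. coli lysate; bead-bound FITC arrestin peptide fluorescence measuring arrestin peptide binding to AP2; 0% = DMSO wells and 100% = excess unlabeled arrestin peptide control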); conditions: FITC arrestin peptide, at 10 µM, stronger effect = higher value, AP2 beta2 appendage fragment, R879A mutant
Chain of AP-2 complex subunit beta (Homo sapiens) (P63010 whole entry, looked up, the tested form may be a part, one chain of several): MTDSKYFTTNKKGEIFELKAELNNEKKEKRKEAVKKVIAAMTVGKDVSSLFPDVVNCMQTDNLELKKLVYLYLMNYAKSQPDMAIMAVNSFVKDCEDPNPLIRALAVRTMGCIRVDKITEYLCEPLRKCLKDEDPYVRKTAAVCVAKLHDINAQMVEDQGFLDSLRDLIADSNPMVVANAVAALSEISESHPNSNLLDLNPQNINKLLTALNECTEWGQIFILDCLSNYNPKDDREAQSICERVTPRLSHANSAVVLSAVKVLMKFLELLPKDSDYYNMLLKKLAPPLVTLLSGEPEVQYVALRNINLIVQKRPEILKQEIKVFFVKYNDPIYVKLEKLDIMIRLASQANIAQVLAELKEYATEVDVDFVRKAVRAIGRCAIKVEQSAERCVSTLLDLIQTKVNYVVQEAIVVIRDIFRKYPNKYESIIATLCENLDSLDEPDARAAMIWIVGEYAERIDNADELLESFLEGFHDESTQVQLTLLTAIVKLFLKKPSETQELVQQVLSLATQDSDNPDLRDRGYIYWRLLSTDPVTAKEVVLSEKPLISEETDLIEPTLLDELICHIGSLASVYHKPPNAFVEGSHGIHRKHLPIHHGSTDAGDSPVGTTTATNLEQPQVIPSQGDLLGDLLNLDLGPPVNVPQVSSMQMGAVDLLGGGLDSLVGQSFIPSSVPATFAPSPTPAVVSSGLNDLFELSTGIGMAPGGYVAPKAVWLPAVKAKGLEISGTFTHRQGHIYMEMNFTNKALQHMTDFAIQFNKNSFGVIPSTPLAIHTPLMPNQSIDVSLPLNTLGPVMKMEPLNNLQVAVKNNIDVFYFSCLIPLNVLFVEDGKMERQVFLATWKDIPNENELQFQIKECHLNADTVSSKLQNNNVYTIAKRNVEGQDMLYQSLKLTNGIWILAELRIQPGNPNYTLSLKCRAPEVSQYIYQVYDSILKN

[12] = yeast V-ATPase proton transport modulators, S. cerevisiae, pHLuorin, HTS validation (AID 504600; in the data active = response above about 15%;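 note: plate controls were DMSO for no effect and reference compound for full effect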); conditions: S. cerevisiae pHLuorin cytosolic pH, at 10 µM, stronger effect = higher value
[13] = test system: anti-desmoglein-3 scFv antibody binding to human DSG3; test: inhibitors of anti-DSG3 scFv binding to DSG3, pilot screen, biochemical, validation compound set, bead-based, flow cytometry (AID 588368;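 active = binding below the plate cutoff, the plate median minus 3 SD, with a reading above zero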;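 note: signal is the median channel fluorescence of bead-bound GFP antibody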); conditions: Protein G beads, DSG3-Fc, scFv-GFP binding, at 10 µM, stronger effect = lower value
[14] = inhibitors of fungal efflux pumps CDR1, CDR2, MDR1, pilot screen, validation compound set, multiplex, phenotypic (AID 588506;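 active = efflux inhibition above 0.42, the validation set average plus 4 SD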;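 note: Nile Red retained in cells so higher fluorescence means more efflux inhibition; 0 = negative control wells and 1 = enniatin B 25 µM full block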); conditions: S. cerevisiae pump-expressing triplex, Nile Red efflux flow cytometry; at 10 µM; stronger effect = higher value; the pumps come from Candida albicans
[15] = molecular target: ATP-binding cassette sub-family B member 6 (Homo sapiens) (UniProt Q9NP58); test: ABCB6 transporter inhibitors, pilot screen, K562-ABCB6 cells, flow cytometry, validation set (AID 588550;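 active = inhibition above the screen-wide mean plus 3 SD, about 51%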;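 note: 0% = DMSO wells and 100% = benzethonium chloride 70 µM positive control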); conditions: K562-ABCB6 porphyrin accumulation, 1 h, at 10 µM, stronger effect = higher value
Chain of ATP-binding cassette sub-family B member 6 (Homo sapiens) (Q9NP58 whole entry, looked up): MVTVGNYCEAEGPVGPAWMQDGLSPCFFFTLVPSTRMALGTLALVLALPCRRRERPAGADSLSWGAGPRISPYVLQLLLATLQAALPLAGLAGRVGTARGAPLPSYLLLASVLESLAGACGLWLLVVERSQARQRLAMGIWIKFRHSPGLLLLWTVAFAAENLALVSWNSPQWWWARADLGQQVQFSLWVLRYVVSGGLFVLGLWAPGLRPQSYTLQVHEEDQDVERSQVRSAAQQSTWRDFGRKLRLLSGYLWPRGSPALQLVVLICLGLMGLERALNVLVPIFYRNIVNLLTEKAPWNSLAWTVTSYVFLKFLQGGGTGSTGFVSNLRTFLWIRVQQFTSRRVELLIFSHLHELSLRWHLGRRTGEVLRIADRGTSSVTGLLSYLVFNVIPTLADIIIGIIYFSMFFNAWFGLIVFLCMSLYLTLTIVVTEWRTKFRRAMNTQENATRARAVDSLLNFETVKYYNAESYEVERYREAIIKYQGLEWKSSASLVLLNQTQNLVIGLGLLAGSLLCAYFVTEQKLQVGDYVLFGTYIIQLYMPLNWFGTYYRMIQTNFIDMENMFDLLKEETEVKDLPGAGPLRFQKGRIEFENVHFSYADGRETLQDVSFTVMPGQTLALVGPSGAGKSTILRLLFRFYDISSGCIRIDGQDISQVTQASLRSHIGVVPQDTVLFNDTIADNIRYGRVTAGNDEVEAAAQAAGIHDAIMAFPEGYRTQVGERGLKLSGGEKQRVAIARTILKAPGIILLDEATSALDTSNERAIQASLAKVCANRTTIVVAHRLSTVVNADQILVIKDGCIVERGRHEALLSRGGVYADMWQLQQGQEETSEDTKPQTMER

[16] = promoters of myeloid differentiation in arrested cells, primary screen, cell-based, GFP/MAC1 double positive, flow cytometry, validation set (AID 588685;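 active = differentiation response of at least 50%, scaled between solvent and reference control, from cells with both markers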;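 note: compound exposure lasts four days before antibody staining and flow analysis; 0% = DMSO wells and 100% = 5 µM fulvestrant positive control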); conditions: ER-HoxA9 marrow cells, stronger effect = higher value, normalized: vehicle 0, fulvestrant 100

SMILES | percent of DMSO control GFP [1] | GFP response vs DMSO [2] | percent response of DMSO control [3] | GFP response vs DMSO [4] | GFP response, % of DMSO [5] | double positive events [6] | vesicle binding response [6] | inhibition [7] | superoxide response (% of plate) [8] | aptamer binding inhibition [9] | response [10] | inhibition [11] | response [12] | binding (% of control) [13] | efflux inhibition (fraction of control) [14] | inhibition [15] | differentiation response [16]
Cc1oc2c(O)c(O)ccc2c(=O)c1-c1ccccc1 | 87.8% (inactive) | 107% (inactive) | 106% (inactive) | 74.3% (inactive) | 90.8% (inactive) | 59.4% | 119% (inactive) | -1.3% (inactive) | 110% (inactive) | 3% (inactive) | -8.83% (inactive) | -5.67% (inactive) | -1.26% (inactive) | 107% (inactive) | 0.45 (active) | 9% (inactive) | -2.46% (inactive)
CC(=O)OCC[N+](C)(C)C | 95.9% (inactive) | 116% (inactive) | 101% (inactive) | 83.6% (inactive) | 105% (inactive) | 61.2% and 60.9% | 178% (inactive) and 161% (inactive) | -20.7% (inactive) and 1.44% (inactive) | 90.4% (inactive) and 67.4% (inactive) | 4% (inactive) and 1% (inactive) | -3.17% (inactive) and -8.19% (inactive) | -8.61% (inactive) and -2% (inactive) | 2.52% (inactive) and -3.48% (inactive) | 102% (inactive) and 106% (inactive) | 0.09 (inactive) and 0 (inactive) | 6% (inactive) and 10% (inactive) | 2.46% (inactive) and -2.03% (inactive)
O=C1C(=O)c2ccccc2C(O)=C1c1ccccc1F | 111% (inactive) | 99.9% (inactive) | 71.2% (inactive) | 109% (inactive) | 85% (inactive) | 54.9% | 15.9% (active) | -11.8% (inactive) | 175% (inactive) | 6% (inactive) | 4.63% (inactive) | 5.16% (inactive) | 0.28% (inactive) | 99% (inactive) | 0.46 (active) | 5% (inactive) | 14.1% (inactive)
CC12CCC(C(=O)N3CCc4ccccc43)(CC1=O)C2(C)C (stereo not drawn) | 101% (inactive) | 102% (inactive) | 97.6% (inactive) | 95.9% (inactive) | 91.2% (inactive) | 60.3% | 115% (inactive) | -2.43% (inactive) | 108% (inactive) | 13% (inactive) | -16.3% (inactive) | 5.6% (inactive) | 2.72% (inactive) | 102% (inactive) | -0.24 (inactive) | 4% (inactive) | -10.4% (inactive)
N/C(=N\OC(=O)CCCOc1ccc(Cl)cc1Cl)c1ccncc1 | 96.4% (inactive) | 110% (inactive) | 108% (inactive) | 118% (inactive) | 92.4% (inactive) | 56.8% | 142% (inactive) | 4.27% (inactive) | 103% (inactive) | -1% (inactive) | -12.7% (inactive) | 3.28% (inactive) | -3.36% (inactive) | 102% (inactive) | -0.005 (inactive) | -7% (inactive) | 4.2% (inactive)
Cc1cc(-c2nn(-c3ccccc3F)cc2CN2CCCC(O)C2)c(C)s1 (stereo not drawn) | 97.6% (inactive) | 101% (inactive) | 97.7% (inactive) | 117% (inactive) | 107% (inactive) | 56.6% | 148% (inactive) | 5.69% (inactive) | 84.2% (inactive) | -2% (inactive) | -40.3% (inactive) | -12.6% (inactive) | -5.22% (inactive) | 103% (inactive) | -0.04 (inactive) | 0% (inactive) | -13.9% (inactive)
CCc1nc(N)nc(N)c1-c1ccc(Cl)cc1 | 92.2% (inactive) | 112% (inactive) | 102% (inactive) | 70.4% (inactive) | 101% (inactive) | 65.6% | 209% (inactive) | 5.49% (inactive) | 87.5% (inactive) | 0% (inactive) | -2.3% (inactive) | 1.62% (inactive) | 1.08% (inactive) | 137% (inactive) | 0.23 (inactive) | 10% (inactive) | -3.28% (inactive)
O=c1[nH]c(=O)n(C2CCCO2)cc1F (stereo not drawn) | 93.5% (inactive) | 117% (inactive) | 97.9% (inactive) | 81.4% (inactive) | 95.6% (inactive) | 60.9% | 137% (inactive) | -17.8% (inactive) | 96.1% (inactive) | 7% (inactive) | -4.34% (inactive) | -10.2% (inactive) | 6.89% (inactive) | 110% (inactive) | 0.09 (inactive) | 14% (inactive) | 35.2% (inactive)
CN1CCc2c(n(CC(O)CN(CCO)CCO)c3ccccc23)C1=O (stereo not drawn) | 92.6% (inactive) | 143% (active) | 97.9% (inactive) | 82% (inactive) | 99.6% (inactive) | 52.3% | 195% (inactive) | -9.06% (inactive) | 100% (inactive) | 0% (inactive) | -17.4% (inactive) | 13.6% (inactive) | -1.82% (inactive) | 104% (inactive) | 0.09 (inactive) | 8% (inactive) | -9.83% (inactive)
